Results taken from PubChem BioAssay AID589 (National Center for Advancing Translational Sciences (NCATS), 2007).
Among all 59,000 compounds or so, about 6,200 (11%) were called active. Another 9% or so got no clear call; they are omitted. This is one part of a sample in which actives are shown more often than they occur. Rule as the data show it: active = max dye-equivalent concentration above about 10 nM; inconclusive = mostly about 1.1 nM to 9.6 nM; inactive = weaker than that.

assay: qHTS Assay for Spectroscopic Profiling in 4-MU Spectral Region; details: compound autofluorescence, 340/450 nm, 4-MU equivalents; hits give high values
Procedure, shortened: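 Compounds in 100 mM Tris, pH 8.0, sat 15 min at room temperature before fluorescence was read at 340 nm excitation/450 nm emission; a per-plate six-point 4-MU standard curve converted signals to dye-equivalent concentration at each compound concentration.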

Structure (SMILES)	max dye-equivalent concentration
CCOc1ccc(NC(=O)Nc2ccc(N(C)C(C)=O)cc2)cc1	inactive
CCCCC[C@H](O)CCCC(=O)O	inactive
CN(CCC#N)c1ncnc2scc(-c3ccccc3)c12	inactive
CCCCCCn1c(CN2CCCC(C)C2)nc2c1c(=O)n(C)c(=O)n2C (configuration not stated)	inactive
C=CCn1c(N)c(S(=O)(=O)c2cccs2)c2nc3ccccc3nc21	3700 nM (active)
C=C(C)c1cccc(C(C)(C)NC(=O)N2CCN(c3ncccn3)CC2)c1	inactive
COC(=O)c1cc(Cl)c(NC(=O)c2ccco2)cc1OC	inactive
CC(=O)N(Cc1cccs1)C1CCOC(C)(C)C1 (configuration not stated)	inactive
CCN1C(=O)/C(=C\N2CCN(c3ccccc3)CC2)SC1=S	inactive
Cc1ccc(NC(=O)CCNS(=O)(=O)c2ccc3c(c2)oc(=O)n3C)cc1C	inactive
O=c1cc(CSc2ccc(Cl)cc2)nc(N2CCOCC2)[nH]1	inactive
CCCN(CCC)CCNC(=O)c1cc2c(C)nc3ccccc3c2o1	17 nM (active)
COc1ccc(C)cc1NC(=O)c1[nH]c(C)c(C(C)=O)c1C	inactive
CCn1c(SCC(=O)NCC2CCCO2)nc2cc(S(=O)(=O)N3CCCCC3)ccc21 (configuration not stated)	inactive
Fc1cc(F)c2nc(N3CCOCC3)sc2c1	inactive
CNC(=O)NCCN1CCCC1=O	inactive
Cc1ccc(-n2c(N)c(C(=O)N3CCOCC3)sc2=S)c(C)c1	inactive
O=C1CC(c2cccc(Br)c2)C2=C(CCCC2=O)N1 (configuration not stated)	43 nM (active)
CC(Nc1nc(N2CCCC2)nc2ccccc12)c1ccccc1 (configuration not stated)	150 nM (active)
COc1ccc(C(=O)n2nc(-c3ccc(Cl)cc3)nc2N)cc1OC	inactive
CCC(=O)Nc1cccc(NC(=O)CSc2nnc(-c3ccc(NS(C)(=O)=O)cc3)n2C)c1	inactive
N#Cc1c(NC(=O)CSc2nc3ccccc3c(=O)n2Cc2ccco2)sc2c1CCCC2	inactive
COc1ccc(C(=O)CSc2nnc(COc3ccccc3)n2Cc2ccco2)cc1	inactive
c1ccc2c(c1)OCC(c1nn3cnnc3s1)O2 (configuration not stated)	inactive

Structure (SMILES)	max dye-equivalent concentration
Cc1c(NC(=O)c2coc(=O)c(Br)c2)c(=O)n(-c2ccccc2)n1C	190 nM (active)
COc1ccc(Cl)cc1S(=O)(=O)N1CCN(CC(=O)C(C)(C)C)CC1	inactive
O=C(CCn1c(=S)[nH]c2ccccc2c1=O)NCCCN1CCCC1=O	inactive
COc1ccc(N2CCN(C(=O)CSc3ncnc4c3cnn4-c3ccc(OC)cc3)CC2)cc1	inactive
CC(=O)Nc1cccc(-c2cnc3ccccc3n2)c1	inactive
COc1ccc2[nH]c3c(=O)n(Cc4ccco4)cnc3c2c1	92 nM (active)
N=c1c2c3c(sc2ncn1CCCN1CCOCC1)CCCCC3	inactive
COc1ccccc1CNc1cc(-c2ccccc2CN(C)C)ncn1	inactive
COc1ccc(-n2ncc3c(N4CCCc5ccccc54)ncnc32)cc1	39 nM (active)
CCOc1ccccc1C1C(C(=O)OC)=CN(C)C=C1C(=O)OC	10000 nM (active)
COc1ccc(Cc2nnc(NS(=O)(=O)Cc3ccccc3)s2)cc1	inactive
COc1ccc(C(=O)N/N=C2/C(=O)c3c(C)cc(C)cc3CC2(C)C)cc1	inactive
CCC(C(=O)N1CCOCC1)n1c(C(=O)OC)cc2occc21 (configuration not stated)	inactive
CCn1c(COc2ccccc2)nnc1SCC(=O)Nc1ccc2c(c1)OCCO2	inactive
Cn1c(=O)c2c(ncn2CC(=O)N2CCN(c3ccccc3)CC2)n(C)c1=O	inactive
COc1ccc(Oc2ncc3nc(C)c(=O)n(-c4ccccc4)c3n2)cc1	inactive
CC1=C(C(=O)OC2CCCCC2)C(c2cccnc2)n2ncnc2N1 (configuration not stated)	inactive
CCOC(=O)CCc1c(C)c2ccc(OCc3nn[nH]n3)c(C)c2oc1=O	24 nM (active)
CCOc1ccc(-c2cn(S(=O)(=O)c3cccc4nsnc34)nc2N)cc1	inactive
CC1CN(C2CCCCC2)c2nc3c(c(=O)n(C)c(=O)n3C)n2C1 (configuration not stated)	inactive
O=C(NCCCN1CCN(c2ccccc2F)CC1)C1CCC(=O)N1C1CCCCC1 (configuration not stated)	inactive
O=C(NCc1ccccn1)Nc1ccc(F)cc1	inactive
COc1ccc(OC)c([C@H](O)CNC(=O)CN)c1	inactive
Cn1c(=O)n(C)c2cc(C(=O)Nc3ccc4c(c3)OCO4)ccc21	inactive

Structure (SMILES)	max dye-equivalent concentration
CC(=O)c1ccc(N2C(=NC(=O)C(C)C)SC3CS(=O)(=O)CC32)cc1 (configuration not stated)	inactive
Cc1ccc(NC(=O)Cn2nc(C)c3ccccc3c2=O)c(C)c1	inactive
CCCC(=O)Nc1ccc(Cl)c(NC(=O)c2ccc(Br)o2)c1	inactive
C=C(Br)Cn1c(CCCC)nc2ccccc21	inactive
COc1ccc(CCNC(=O)CSc2nnc(-c3cccc(F)c3)o2)cc1OC	inactive
Cc1cc(C)nc(N2CCN(c3ncnc4c3oc3ccccc34)CC2)n1	inactive
CCOC(=O)c1sc(NC(=O)CSc2nnc(-c3ccco3)o2)c(C(=O)OCC)c1C	inactive
O=C(COc1cccc(-n2cnnn2)c1)NCCC1=CCCCC1	inactive
O=C(NC1CCCCC1)N1CCc2[nH]c3ccccc3c2C1	inactive
CC(=O)Nc1cccc2c1[n+]([O-])c(C)c(C)[n+]2[O-]	inactive
O=C(O)c1cscn1	inactive
COc1ccccc1CNc1ncncc1-c1cccnc1	inactive
CCCCCC(=O)Nc1ccc2oc(-c3ccncc3)nc2c1	23 nM (active)
Cn1c(-c2ccc(F)cc2)cnc1SCC(=O)NCc1ccco1	inactive
Cc1ccc(S(=O)(=O)c2nc(NCCCn3ccnc3)sc2Cl)cc1	inactive
COc1ccc2[nH]c3ccc(OC)cc3c2c1	200 nM (active)
Nc1ccc2c3c(cccc13)C(=O)NC2=O	inactive
O=C(O)CN1C(=O)CC(Cc2ccccc2)C1=O (configuration not stated)	inactive
COc1cc(-c2nn3c(-c4cccc(C)c4)nnc3s2)cc(OC)c1OC	1900 nM (active)
CCCC[C@H]1C(=O)N(c2ccccc2)N(c2ccc(O)cc2)C1=O	inactive
O=C(CNCCO)NC12CC3CC(CC(C3)C1)C2	inactive
COc1cc2cc(CN(CCN3CCCC3)C(=O)Nc3ccccc3Cl)c(=O)[nH]c2cc1OC	250 nM (active)
CC(C)Cn1c(CCC(=O)O)ccc1-c1cccs1	350 nM (active)
COc1ccccc1-c1c(C)nn2c(C)c(C(C)=O)cnc12	inactive
